Measurements reported in PubChem BioAssay (NCATS).
Results filed as inconclusive are left out. Active and inactive are the calls of the source. Unless noted, the call rests on the fitted dose curve; in most records, active means well fitted curve in the direction sought with a large enough effect; inconclusive means small, poorly fitted or top-dose-only effect, or another doubt; inactive means no such curve, though single readings can be large; an effect the other way counts as inactive or inconclusive.

Legend:
[1] = biological target: Cytochrome P450 1A2 (Homo sapiens) (UniProt P05177); experiment: p450-cyp1a2 (AID 410; calls by dose curve; further: potency means the concentration at half of the fitted maximal effect;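 on activity change, negative = inhibition: -100% = full effect of reference inhibitor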)
Outline: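 20nM CYP1A2, 100uM Luciferin-ME (=Km), 100mM KPO4; cpd 10 min RT; +NADPH regen, 60 min RT; stop/detect 20 min; luminescence. Normalized to furafylline 57 uM = full inhibition.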

[2] = NFAT Signaling Pathway (AID 444; active means well fitted curve in either direction with a large enough effect, not every such curve was filed as active;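 further: carbachol stimulus at about its EC50 of 1 µM final; on the % scale 0 is the no-effect control and ±100 the full control effect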); settings: Jurkat NFAT-bla M1, carbachol, beta-lactamase ratio, 5 h; at 17.2 µM (top of the series) unless noted
Outline: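 Jurkat cells carrying an NFAT-driven β-lactamase reporter and co-transfected muscarinic M1 receptor were treated with compound plus carbachol (1 uM final, an EC50 level) for 5 h at 37 °C. CCF4 loading followed for 1 h at RT; 460/530 nm ratio gave %activity.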

[3] = Stat Signaling Pathway (AID 446; active means well fitted curve in either direction with a large enough effect, not every such curve was filed as active;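 further: ME-180 cervical cancer cells given 40 pM IL-6 alongside compound; SIE-controlled beta-lactamase reporter measured as 460/530 nm FRET emission ratio; on the % scale 0 is the no-effect control and ±100 the full control effect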); settings: ME-180 SIE beta-lactamase reporter, IL-6 stimulated, 5 h; at 17.2 µM (top of the series) unless noted
Outline: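 Overnight-plated ME-180 cells bearing a STAT Inducible Element beta-lactamase reporter; 5 h co-exposure to compound and 40 pM IL-6; values normalized to 300 pM IL-6 and 125 nM JAK inhibitor controls.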

[4] = biological target: Glucocorticoid receptor (Homo sapiens) (UniProt P04150); experiment: GR-GFP Redistribution (AID 450;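 active means compounds whose dose series gives a full or clear partial fitted curve of increased nuclear translocation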; further: potency means the concentration at half of the fitted maximal effect)
[5] = biological target: Glucocorticoid receptor (Homo sapiens) (UniProt P04150); experiment: GR-EFC Redistribution (AID 451; calls by dose curve; further: potency means the concentration at half of the fitted maximal effect); settings: CHO-K1 GR-EFC translocation, beta-gal luminescence, 2 h
Outline: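 CHO-K1 cells stably expressing nuclear-localized β-gal enzyme acceptor and GR fused C-terminally to the enzyme donor fragment; ligand-driven nuclear translocation restores β-gal by complementation. Compounds titrated up to 46 uM final, 2 h at 37 °C; luminescence read.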

[6] = biological target: 3',5'-cyclic-AMP phosphodiesterase 4B (Homo sapiens) (UniProt Q07343); experiment: qHTS Assay for Inhibitors of PDE-IV (AID 607; active means well fitted activation curve with a large enough effect in the main read-out, with a control signal flat, not every such curve was filed as active; further: % of control where 0% means no effect)
Outline: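 Live HEK293 cells with a modified cyclic nucleotide-gated (CNG) channel report intracellular cAMP via membrane-potential dye fluorescence (ex 535/em 590 nm). Endogenous PDE-IV was targeted. Compounds were tested at up to 22.9 uM final; RO 20-1724 100 uM served as control.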

[7] = biological target: Cytochrome P450 3A4 (Homo sapiens) (UniProt P08684); experiment: qHTS Assay for Inhibitors and Substrates of Cytochrome P450 3A4 (AID 884); further: potency means the concentration at half of the fitted maximal effect; nearly all actives have a fitted effect of over 50% in size
Outline: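 Luminescent readout of luciferin produced by CYP3A4 (20 nM) dealkylation of Luciferin-PPXE, 25 uM (its KM). NADPH-driven reaction ran 60 min at RT after 10 min compound preincubation; data scaled to 57 uM ketoconazole as 100% inhibition.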

[8] = biological target: Cytochrome P450 2D6 (Homo sapiens) (UniProt P10635); experiment: qHTS Assay for Inhibitors and Substrates of Cytochrome P450 2D6 (AID 891);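 further: luciferin methyl ether substrate demethylated by CYP2D6 with NADPH regeneration; on the % scale 0 is the no-effect control and ±100 the full control effect; nearly all actives have a fitted effect of over 60% in size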
Outline: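 Luminescent read-out of luciferin formed by 5 nM human CYP2D6 demethylating 30 uM Luciferin-ME EGE (Km level) over 60 min at room temperature after NADPH regeneration addition. Data normalized to full inhibition by 1.43 uM quinidine.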

[9] = qHTS Assay for Identification of Small Molecule Antagonists for NFkB Signaling Pathway (AID 895; active means well fitted inhibition curve with a large enough effect in the signal ratio, with a control signal flat, not every such curve was filed as active; the % refers to the signal ratio; further: on the % scale 0 is the no-effect control and ±100 the full control effect)
Outline: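 NFkB-bla ME-180 cervical carcinoma cells with beta-lactamase reporter under NFkB response element; compounds added, then TNF alpha at 10 pM final (EC50), 5 h at 37 C. LiveBLAzer substrate 2 h, room temperature; emission 460/530 nm at 405 nm excitation.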

[10] = biological target: Pyruvate kinase (Leishmania mexicana) (UniProt Q27686); experiment: qHTS Validation Assay for Inhibitors of Leishmania Mexicana Pyruvate Kinase (AID 945); further: potency means the concentration at half of the fitted maximal effect;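 on activity change, negative = inhibition: 0% = DMSO only neutral control wells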
Outline: (§1)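 LmPYK E451W 0.2 nM; 0.5 mM PEP, 0.1 mM ADP, 7 mM MgCl2, 50 mM KCl, imidazole pH 7.2, 0.01% Tween 20, 0.05% BSA; 1 h RT; PKLight luminescence; DMSO-normalized.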

[11] = biological target: Pyruvate kinase PKM (Homo sapiens) (UniProt P14618); experiment: qHTS Assay for Activators of Human Muscle Pyruvate Kinase (AID 954; active means well fitted curve in the direction sought with a large enough effect, not every such curve was filed as active;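 further: 0% = uninhibited enzyme and -100% = no enzyme or full thiadiazolimine inhibition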)
Outline: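 Screening used highly purified human pyruvate kinase M2 under submaximal activity, with PEP at its Km and ADP below Km. After an hour at room temperature, ATP was read by luciferase luminescence.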

[12] = biological target: Alpha-galactosidase A (Homo sapiens) (UniProt P06280); experiment: Counterscreen for Glucocerebrosidase Inhibitors: qHTS Assay for Human alpha-Galactosidase at pH 4.5 (AID 992); further: 0% is about no effect
Outline: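 Each compound is preincubated briefly with 2 nM enzyme before substrate addition (80 uM); plates then sit 20 min at ambient temperature, are quenched with 1M NaOH/1M glycine, and read fluorometrically.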

[13] = biological target: alpha-glucosidase (Oryza sativa, rice) (UniProt Q653V4); experiment: Counterscreen for Glucocerebrosidase Inhibitors: qHTS Assay for Rice alpha-Glucosidase at pH 5.0 (AID 997);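 further: 0% = full activity with enzyme and -100% = basal without enzyme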
Outline: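 Endpoint fluorogenic assay at pH 5.0: compounds (0.7 nM to 77 uM) titrated against 4 nM rice enzyme and 400 uM 4-MU-alpha-glucoside for 20 min at room temperature; NaOH/glycine stop, read ex 365/em 440 nm, Hill-fitted AC50.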

[14] = biological target: Cytochrome P450 3A4 (Homo sapiens) (UniProt P08684); experiment: qHTS Assay for Activators of Cytochrome P450 3A4 (AID 885); further: nearly all actives have a fitted effect of over 65% in size
Outline: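 Using 20nM recombinant human CYP3A4 in potassium phosphate (200mM), substrate Luciferin-PPXE at 25uM, luminescent luciferin detection followed a 60-min RT NADPH reaction; data scaled to 57 uM ketoconazole.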

[15] = biological target: Cytochrome P450 2C19 (Homo sapiens) (UniProt P33261); experiment: qHTS Assay for Inhibitors and Substrates of Cytochrome P450 2C19 (AID 899); further: potency means the concentration at half of the fitted maximal effect; nearly all actives have a fitted effect of over 60% in size
Outline: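 Human CYP2C19 (5nM) with Luciferin-H EGE at 10uM (its KM) in 50mM KPO4 was preincubated with compound for 10 min at 37C. NADPH regeneration started a 60 min 37C reaction. Luciferin was read by luminescence, normalized to 57uM ketoconazole.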

[16] = qHTS Assay for Identification of Small Molecule Agonists for Thrombopoietin (TPO) Signaling Pathway (AID 917); further: potency means the concentration at half of the fitted maximal effect
Outline: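 Cell-based luciferase reporter screen. Mouse Ba/F3 line stably expressing human TPO receptor; IL-3 removed overnight before plating. Co-treatment with compound and EC50 TPO (26 pM), 24 hrs at 37 C, then luminescence.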

[17] = qHTS Assay for Identification of Small Molecule Agonists for NFkB Signaling Pathway (AID 928; calls by dose curve); settings: NFkB beta-lactamase reporter cells, blue/green ratio
Outline: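 Activators were sought with TNF alpha co-added at 10 pM final (its EC50) to beta-lactamase reporter cells. Cells were plated in OPTI MEM with 0.5% FBS and exposed for 5 hrs at 37 C. The FRET substrate ratio was read at 460 and 530 nm.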

[18] = biological target: Pyruvate kinase PKM (Homo sapiens) (UniProt P14618); experiment: qHTS Assay for Inhibitors of Human Muscle Pyruvate Kinase (AID 958)
Outline: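 Luminescence from a luciferase ATP-detection/stop reagent reported PKM2 activity. Reactions contained 0.1 nM purified human enzyme, 0.5 mM PEP, 0.1 mM ADP and 7 mM MgCl2 at pH 7.2, run 1 h at RT.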

[19] = biological target: Pyruvate kinase (Leishmania mexicana) (UniProt Q27686); experiment: qHTS Validation Assay for Activators of Leishmania Mexicana Pyruvate Kinase (AID 959)
Outline: as §1

[20] = biological target: Mitogen-activated protein kinase 10 (Mus musculus) (UniProt Q61831); experiment: JNK3 AlphaScreen Assay (AID 530; active means well fitted curve in either direction with a large enough effect, not every such curve was filed as active;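 further: kinase came from lysate of stimulated human HepG2 cells; signal reports phosphorylation of biotinylated GST-cJun 1-79 at Ser73 with 10 µM ATP; on the % scale 0 is the no-effect control and ±100 the full control effect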)
Outline: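 Biotinylated GST-cJun(1-79) served as substrate for JNK3 in HepG2 lysates stimulated with IL-1beta and TNF-alpha. ATP was 10 uM final, pH 7.6. Ser73 phosphorylation was quantified by AlphaScreen (680 nm excitation).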

[21] = biological target: Guanine nucleotide-binding protein G(i) subunit alpha-1 (Homo sapiens) (UniProt P63096); experiment: qHTS Assay for Inhibitors of RGS12 GoLoco Motif Activity (Green Fluorophore) (AID 879);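 further: 0% = labeled peptide with Gαi1 and full inhibition = labeled peptide alone without protein; negative values mean loss of peptide binding seen as reduced polarization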
Outline: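 A drop in FITC polarization marked displacement of the FITC-tagged RGS12 GoLoco peptide (10 nM) from Gαi1 (50 nM). Compounds were incubated 10 min at room temperature in Tris pH 7.5 buffer containing 150 mM NaCl, 0.1 mM GDP and 0.05% NP40; unlabeled peptide titration served as control.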

[22] = Confirmation and Secondary Assay for Modulators of Hemoglobin Beta Chain Splicing at IVS2 654 locus (AID 910);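 further: per-well total GFP intensity by laser scanning cytometry after 2-day treatment; potency means the concentration at half of the fitted maximal effect; potency of activators that raise GFP signal by restoring correct splicing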
Outline: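 HeLa cells stably carrying EGFP interrupted by mutant beta-globin IVS2-654 intron (CMV-driven) were treated with compound for 2 days at 37C; corrected splicing was scored as total peak GFP intensity per well (488 nm excitation, 500-520 nm emission).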

[23] = qHTS Assay for Identification of Small Molecule Agonists for Hypoxia Response Element Signaling Pathway (AID 914; active means well fitted activation curve with a large enough effect in the signal ratio, with a control signal flat, not every such curve was filed as active; the % refers to the signal ratio; further: % of control where 0% means no effect); settings: ME-180 HRE-bla reporter, beta-lactamase ratio, CoCl2, 17 h; activation: stronger effect = higher value
Outline: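 ME-180 cells carrying an HRE-driven beta-lactamase reporter were treated with compounds in a titration series plus an EC50 level of CoCl2 for 17 h at 37 degrees Celsius; CCF4 readout as the 460nm/530nm ratio gave AC50 values.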

[24] = Confirmation and Secondary Assay for Modulators of Hemoglobin Beta Chain Splicing at IVS2 705 locus (AID 930); further: potency means the concentration at half of the fitted maximal effect
Outline: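 HeLa cells stably carrying EGFP interrupted by mutant beta-globin IVS2-705 intron (CMV-driven) were seeded at 500 cells/well, treated next day with compound for 2 days at 37C; corrected splicing restores EGFP, read as total peak GFP intensity per well.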

[25] = biological target: Muscarinic acetylcholine receptor M1 (Rattus norvegicus) (UniProt P08482); experiment: qHTS Assay for Antagonists of Acetylcholine Muscarinic M1 Receptor: Kinetic Measurement of Intracellular Calcium Response (AID 943);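 further: Fluo-4 calcium signal as peak divided by basal fluorescence over 4 min; nearly all actives have a fitted effect of over 75% in size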
Outline: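 Read-out: peak over basal Fluo-4 fluorescence, kinetic at 1 Hz for 4 min after EC80 carbachol (100 nM final). Rat M1-CHO cells, dye loaded 1 h at 37C, compound added 10 min before agonist.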

[26] = biological target: Ubiquitin carboxyl-terminal hydrolase 1 (Homo sapiens) (UniProt O94782); experiment: Inhibitors of USP1/UAF1: Pilot qHTS (AID 504865);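 further: rhodamine fluorescence freed from ubiquitin-rhodamine substrate followed over time; top concentration of the series differs between compounds; on the % scale 0 is the no-effect control and ±100 the full control effect; nearly all actives have a fitted effect of over 35% in size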
Outline: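 In 50mM HEPES pH 7.8 containing 0.5mM EDTA, 1mM TCEP, 0.1 mg/ml BSA and 0.01% Tween-20, 1nM USP1/UAF1 is exposed to compound for 15 min, then Ub-Rho (150nM final) is added and fluorescence is read over time.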

Glucocorticoid receptor (Homo sapiens), sequence (P04150 whole entry, looked up, the tested form may be a part): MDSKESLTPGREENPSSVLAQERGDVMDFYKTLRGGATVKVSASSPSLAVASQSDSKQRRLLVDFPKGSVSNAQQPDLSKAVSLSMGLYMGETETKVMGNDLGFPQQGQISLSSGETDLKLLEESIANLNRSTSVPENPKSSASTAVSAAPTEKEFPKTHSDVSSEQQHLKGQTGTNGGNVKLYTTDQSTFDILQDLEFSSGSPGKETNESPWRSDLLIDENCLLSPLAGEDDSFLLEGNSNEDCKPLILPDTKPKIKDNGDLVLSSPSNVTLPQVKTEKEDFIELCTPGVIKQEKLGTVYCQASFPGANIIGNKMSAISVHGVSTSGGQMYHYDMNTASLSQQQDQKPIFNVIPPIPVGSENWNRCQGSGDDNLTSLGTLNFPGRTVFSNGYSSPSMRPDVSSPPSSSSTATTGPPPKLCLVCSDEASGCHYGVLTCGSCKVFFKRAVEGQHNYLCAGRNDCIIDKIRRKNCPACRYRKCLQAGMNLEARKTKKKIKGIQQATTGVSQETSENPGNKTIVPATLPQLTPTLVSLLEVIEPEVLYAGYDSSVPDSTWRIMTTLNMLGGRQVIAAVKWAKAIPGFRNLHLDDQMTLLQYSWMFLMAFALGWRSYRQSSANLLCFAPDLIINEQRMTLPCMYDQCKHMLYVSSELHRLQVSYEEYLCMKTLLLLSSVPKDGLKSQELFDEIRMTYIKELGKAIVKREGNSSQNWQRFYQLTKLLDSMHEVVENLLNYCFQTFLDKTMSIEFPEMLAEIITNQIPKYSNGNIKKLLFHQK
3',5'-cyclic-AMP phosphodiesterase 4B (Homo sapiens), sequence (Q07343 whole entry, looked up): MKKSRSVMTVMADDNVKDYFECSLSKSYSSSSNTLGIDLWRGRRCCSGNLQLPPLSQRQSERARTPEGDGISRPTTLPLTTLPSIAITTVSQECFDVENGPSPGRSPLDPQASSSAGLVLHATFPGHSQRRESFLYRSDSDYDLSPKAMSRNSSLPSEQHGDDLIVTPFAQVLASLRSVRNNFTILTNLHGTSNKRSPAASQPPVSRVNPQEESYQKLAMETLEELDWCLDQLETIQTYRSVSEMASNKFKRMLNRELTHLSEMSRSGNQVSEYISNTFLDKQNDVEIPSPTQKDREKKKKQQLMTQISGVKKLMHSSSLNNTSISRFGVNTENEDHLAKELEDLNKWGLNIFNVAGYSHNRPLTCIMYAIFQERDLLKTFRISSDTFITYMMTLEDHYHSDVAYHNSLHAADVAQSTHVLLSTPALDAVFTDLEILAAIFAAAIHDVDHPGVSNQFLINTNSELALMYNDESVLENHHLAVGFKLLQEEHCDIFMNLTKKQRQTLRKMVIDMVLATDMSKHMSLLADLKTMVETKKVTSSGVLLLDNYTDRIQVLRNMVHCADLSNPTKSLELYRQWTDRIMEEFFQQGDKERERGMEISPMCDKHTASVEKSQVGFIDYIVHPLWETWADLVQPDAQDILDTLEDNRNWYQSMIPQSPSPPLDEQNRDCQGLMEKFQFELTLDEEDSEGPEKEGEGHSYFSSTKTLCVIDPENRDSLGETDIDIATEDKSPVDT
Alpha-galactosidase A (Homo sapiens), sequence (P06280 whole entry, looked up): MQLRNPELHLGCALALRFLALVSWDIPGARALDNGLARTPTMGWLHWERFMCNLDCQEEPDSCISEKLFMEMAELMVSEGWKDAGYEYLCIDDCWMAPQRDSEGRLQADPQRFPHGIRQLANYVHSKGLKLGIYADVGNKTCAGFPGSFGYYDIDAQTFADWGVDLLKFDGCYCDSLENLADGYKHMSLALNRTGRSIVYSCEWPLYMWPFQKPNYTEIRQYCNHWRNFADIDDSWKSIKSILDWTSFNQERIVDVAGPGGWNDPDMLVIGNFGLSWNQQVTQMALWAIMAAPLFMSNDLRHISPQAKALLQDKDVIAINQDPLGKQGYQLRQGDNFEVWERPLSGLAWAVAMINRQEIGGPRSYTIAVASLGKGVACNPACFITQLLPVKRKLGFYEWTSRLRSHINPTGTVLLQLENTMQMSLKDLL
Pyruvate kinase PKM (Homo sapiens), sequence (P14618 whole entry, looked up): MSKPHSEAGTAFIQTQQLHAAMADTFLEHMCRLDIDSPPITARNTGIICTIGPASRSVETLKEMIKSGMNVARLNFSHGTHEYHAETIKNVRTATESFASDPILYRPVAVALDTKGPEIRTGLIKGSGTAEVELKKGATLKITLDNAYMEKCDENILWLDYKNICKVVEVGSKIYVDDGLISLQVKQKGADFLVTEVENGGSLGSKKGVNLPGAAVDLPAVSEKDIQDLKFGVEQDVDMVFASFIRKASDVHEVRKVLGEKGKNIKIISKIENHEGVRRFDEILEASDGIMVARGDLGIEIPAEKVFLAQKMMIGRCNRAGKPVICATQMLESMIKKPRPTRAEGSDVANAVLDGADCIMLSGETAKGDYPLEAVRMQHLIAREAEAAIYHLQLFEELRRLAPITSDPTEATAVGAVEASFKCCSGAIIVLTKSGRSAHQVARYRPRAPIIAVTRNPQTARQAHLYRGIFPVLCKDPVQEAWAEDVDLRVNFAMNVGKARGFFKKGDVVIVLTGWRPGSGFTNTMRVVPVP
Pyruvate kinase (Leishmania mexicana), sequence (Q27686 2-499 E452W): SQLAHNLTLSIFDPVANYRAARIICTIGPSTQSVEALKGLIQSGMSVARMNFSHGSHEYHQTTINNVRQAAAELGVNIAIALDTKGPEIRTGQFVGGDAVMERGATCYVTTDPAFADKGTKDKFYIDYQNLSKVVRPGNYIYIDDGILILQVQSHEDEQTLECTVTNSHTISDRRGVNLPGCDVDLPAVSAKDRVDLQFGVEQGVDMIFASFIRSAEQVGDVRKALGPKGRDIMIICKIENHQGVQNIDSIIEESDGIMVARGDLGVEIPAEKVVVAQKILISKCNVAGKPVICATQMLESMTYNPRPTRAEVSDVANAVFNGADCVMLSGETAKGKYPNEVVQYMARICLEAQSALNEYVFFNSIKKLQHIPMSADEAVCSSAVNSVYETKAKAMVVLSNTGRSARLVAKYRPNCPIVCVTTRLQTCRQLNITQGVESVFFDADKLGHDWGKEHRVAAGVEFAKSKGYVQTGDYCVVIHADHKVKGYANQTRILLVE
Cytochrome P450 1A2 (Homo sapiens), sequence (P05177 whole entry, looked up): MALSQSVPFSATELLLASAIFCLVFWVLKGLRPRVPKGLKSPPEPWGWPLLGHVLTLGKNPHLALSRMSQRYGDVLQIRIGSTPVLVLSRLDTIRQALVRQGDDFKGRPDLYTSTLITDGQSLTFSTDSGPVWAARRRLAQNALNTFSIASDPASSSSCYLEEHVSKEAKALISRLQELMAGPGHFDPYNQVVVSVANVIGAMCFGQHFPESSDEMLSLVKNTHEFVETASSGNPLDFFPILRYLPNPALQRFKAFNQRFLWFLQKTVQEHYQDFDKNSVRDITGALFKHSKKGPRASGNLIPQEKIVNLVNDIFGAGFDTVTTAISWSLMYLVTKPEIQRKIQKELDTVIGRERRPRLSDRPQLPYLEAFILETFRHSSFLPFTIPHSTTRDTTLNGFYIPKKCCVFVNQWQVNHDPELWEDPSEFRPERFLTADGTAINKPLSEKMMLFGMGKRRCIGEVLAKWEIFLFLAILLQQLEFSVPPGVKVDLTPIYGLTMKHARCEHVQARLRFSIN
Cytochrome P450 3A4 (Homo sapiens), sequence (P08684 whole entry, looked up): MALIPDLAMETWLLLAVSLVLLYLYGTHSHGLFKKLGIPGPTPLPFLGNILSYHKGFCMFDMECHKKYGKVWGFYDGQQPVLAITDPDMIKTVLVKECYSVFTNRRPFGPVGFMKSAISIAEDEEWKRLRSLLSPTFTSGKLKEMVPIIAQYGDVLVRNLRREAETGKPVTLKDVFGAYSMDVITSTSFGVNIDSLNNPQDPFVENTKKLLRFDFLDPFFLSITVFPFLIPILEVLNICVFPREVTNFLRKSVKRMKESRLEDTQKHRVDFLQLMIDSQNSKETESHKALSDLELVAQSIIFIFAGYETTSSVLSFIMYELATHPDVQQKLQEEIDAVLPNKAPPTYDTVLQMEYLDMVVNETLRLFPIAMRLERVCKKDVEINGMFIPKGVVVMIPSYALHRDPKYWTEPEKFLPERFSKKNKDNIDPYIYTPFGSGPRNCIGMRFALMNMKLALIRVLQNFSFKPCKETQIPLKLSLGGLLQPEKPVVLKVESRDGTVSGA
Guanine nucleotide-binding protein G(i) subunit alpha-1 (Homo sapiens), sequence (P63096 whole entry, looked up): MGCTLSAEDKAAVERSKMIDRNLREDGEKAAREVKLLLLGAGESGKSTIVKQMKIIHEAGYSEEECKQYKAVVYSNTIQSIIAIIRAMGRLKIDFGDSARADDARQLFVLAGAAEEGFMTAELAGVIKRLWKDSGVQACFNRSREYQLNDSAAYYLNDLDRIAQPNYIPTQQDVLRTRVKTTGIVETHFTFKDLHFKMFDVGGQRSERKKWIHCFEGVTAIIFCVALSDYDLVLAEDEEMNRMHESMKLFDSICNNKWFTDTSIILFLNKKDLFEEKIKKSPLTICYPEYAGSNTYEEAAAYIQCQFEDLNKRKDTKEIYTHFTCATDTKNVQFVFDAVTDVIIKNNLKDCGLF
Cytochrome P450 2D6 (Homo sapiens), sequence (P10635 whole entry, looked up): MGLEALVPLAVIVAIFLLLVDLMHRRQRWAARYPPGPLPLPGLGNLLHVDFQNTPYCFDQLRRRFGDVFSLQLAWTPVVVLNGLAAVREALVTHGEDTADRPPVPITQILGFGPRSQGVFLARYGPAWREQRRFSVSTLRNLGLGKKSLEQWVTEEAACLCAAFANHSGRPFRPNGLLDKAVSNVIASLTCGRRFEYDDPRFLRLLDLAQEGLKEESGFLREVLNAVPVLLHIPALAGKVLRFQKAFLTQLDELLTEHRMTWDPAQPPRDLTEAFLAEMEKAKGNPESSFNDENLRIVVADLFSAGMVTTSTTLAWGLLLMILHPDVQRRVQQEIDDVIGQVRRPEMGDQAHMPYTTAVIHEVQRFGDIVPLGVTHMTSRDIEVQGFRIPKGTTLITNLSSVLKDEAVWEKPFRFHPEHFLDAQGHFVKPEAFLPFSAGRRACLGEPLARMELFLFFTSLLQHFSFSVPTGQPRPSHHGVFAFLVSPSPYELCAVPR

CC[C@]1(O)C[C@H]2CN(CCc3c([nH]c4ccccc34)[C@](C(=O)OC)(c3cc4c(cc3OC)N(C=O)[C@H]3[C@@](O)(C(=O)OC)[C@H](OC(C)=O)[C@@]5(CC)C=CCN6CC[C@]43[C@H]65)C2)C1
active: Potency [7] 3.98 µM
inactive: Potency [1] | activity change, negative = inhibition [2] -8.89% [at 38 µM] | activity, negative = inhibition [3] -14.3% [at 38 µM] | Potency [4] > 46 µM | Potency [5] > 46 µM | Potency [6] | Potency [8] | Potency [9] | Potency [10] | outcome [11] | outcome [12] | outcome [13]

COc1cccc2c1C(=O)c1c(O)c3c(c(O)c1C2=O)C[C@](O)(C(=O)CO)C[C@H]3O[C@@H]1C[C@H](N)[C@H](O)[C@H](C)O1
inactive: Potency [1] | Potency [4] > 20.6 µM | Potency [5] > 20.6 µM | Potency [6]
active: activity, negative = inhibition [3] 92.4% [activator]

COc1ccc(NC(=O)/C=C\c2ccc(Cl)cc2)cc1
inactive: activity change, negative = inhibition [2] -10.1% [at 38 µM] | Potency [4] > 46 µM | Potency [5] > 46 µM | Potency [6] | Potency [14] | outcome [11] | Potency [19] | outcome [12] | outcome [13]
active: Potency [1] 5.01 µM | Potency [15] 3.98 µM | Potency [16] 0.316 µM | Potency [17] 1.41 µM | Potency [10] 10 µM | Potency [18] 15.8 µM

OC[C@@H]1O[C@@H](n2cnc3cncnc32)[C@@H](O)[C@H]1O
inactive: Potency [1] | activity change, negative = inhibition [2] -10.9% [at 38 µM] | activity, negative = inhibition [3] -14.6% [at 38 µM] | Potency [4] > 46 µM | Potency [5] > 46 µM | Potency [20] | Potency [6] | outcome [21] | activation [23] 4.26% | Potency [16] | Potency [25] | Potency [10] | outcome [11] | outcome [12] | outcome [13]
active: Potency [22] 5.01 µM | Potency [24] 12.6 µM

O[C@@H]1[C@@H]2c3cc4c(cc3CN3CCC(=C[C@@H]1O)[C@H]23)OCO4
active: Potency [1] 15.8 µM
inactive: Potency [4] > 20.6 µM | Potency [5] > 20.6 µM | Potency [20] | Potency [6] | Potency [26]
